Screening data: PubChem, several laboratories
Sampled rows, rich in hits. Any-hit rate of the full collection: about 2.7%.
MsrA inhibitor = bovine MsrA enzyme inhibitors, primary screen, biochemical, absorbance, HTS; Methionine sulfoxide reductase A (Bos taurus); purified bovine MsrA, absorbance read-out; inhibition, % at 15.5 µM; actives 0.75% (n = 360,000); in the data active means inhibition above about 4.5%;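 further: 0% = vehicle wells with enzyme and 100% = reference inhibitor wells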
MsrA act = bovine MsrA enzyme activators, primary screen, biochemical, absorbance, HTS; activation, % at 10.6 µM; actives 0.3% (n = 360,000); Methionine sulfoxide reductase A (Bos taurus); purified bovine MsrA, absorbance read-out; in the data active means activation above about 7.5%;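 further: 0% = vehicle and 100% = reference activator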
NadD block = inhibitors of S. aureus NadD, primary screen, biochemical, colorimetric, uHTS. actives 0.78% (n = 360,000). purified NadD enzyme, colorimetric absorbance read-out. inhibition, % at 20 µM. AID 602399, 2012; in the data active means inhibition above about 26%
rCAG RNA binder = binders of r(CAG) RNA repeats, primary screen, biochemical, fluorescence | r(CAG) RNA repeat, TO-PRO-1 dye displacement fluorescence | AID 651821, 2012 | inhibition, % at 3 µM | actives 1.3% (n = 370,000);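 active means inhibition above the plate cutoff, the mean of all test compounds on that plate plus 3 SD, cut at about 35% in these data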;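 further: 0% = DMSO alone and 100% = 100 µM mitoxantrone as full dye displacement; higher means more dye released from RNA so lower well fluorescence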
rCAG binder conf = small molecules binding CAG repeat RNA – biochemical, fluorescence, confirmation; inhibition, % at 3 µM; actives 70% (n = 4,300); r(CAG) RNA repeat, TO-PRO-1 dye displacement fluorescence; shares compounds with rCAG RNA binder;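 active means inhibition above a per-plate cutoff, the mean inhibition of sample wells plus 3 SD, cut at about 35% in these data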;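 further: loss of TO-PRO-1 fluorescence as compound displaces dye from 1x1 AA loop RNA; 0% = DMSO only wells and 100% = 100 µM mitoxantrone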
DNA CAG counter = displacement of TO-PRO-1 from CAG DNA duplex, counter-screen for rCAG RNA repeat binder project, biochemical, fluorescence, TO-PRO-1 dye, d(CAG) DNA oligo | shares compounds with rCAG RNA binder | d(CAG) DNA oligo TO-PRO-1 dye displacement | inhibition, % at 3 µM | actives 94% (n = 4,300);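 active means inhibition above its plate's cutoff, the mean test-well inhibition plus 3 SD, cut at about 4.8% in these data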;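 further: 0% = DNA dye mix with DMSO and 100% = 100 µM mitoxantrone; hits displace the dye from DNA and so lower well fluorescence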
Starred values were filed as active, the others as inactive; . = no result given.

SMILES | MsrA inhibitor | MsrA act | NadD block | rCAG RNA binder | rCAG binder conf | DNA CAG counter
CCCCCC/C(C)=C1/SC(=S)NC1=O | 2.6 | -13.3 | 2.0 | 28.3 | . | .
N#CCc1nc2ccc(S(=O)(=O)N3CCOCC3)cc2s1 | 1.7 | -3.3 | 10.1 | 43.5* | 25.4 | 15.0*
O=C(N/N=C/c1ccc([N+](=O)[O-])o1)c1sc2ccccc2c1Cl | 3.4 | 0.2 | 17.1 | 35.9* | 38.5* | 17.9*
O=C1OCCN1C(=O)[C@H]1[C@H](c2ccc([N+](=O)[O-])cc2)C(c2cccc(Cl)c2)=NN1c1ccc(Br)cc1 | 0.9 | -4.2 | 22.1 | 14.0 | . | .
CCCC[C@@H]1C=C(C(=O)O)[C@H](c2ccc(Cl)cc2)N1S(=O)(=O)c1ccc(C)cc1 | 0.2 | -0.9 | 3.7 | 58.4* | 54.3* | 20.1*
Nc1c(/C=C2\C=Nc3ccccc32)c(=O)nc2sc(CC(=O)N3CCOCC3)nn12 | 1.7 | -2.5 | 7.6 | 47.6* | 31.3 | 8.7*
CSCC[C@H](NC(=O)N1C[C@H]2C[C@@H](C1)c1cccc(=O)n1C2)C(=O)Nc1ccc(NC(C)=O)cc1 | 0.0 | -2.9 | 0.1 | 0.0 | . | .
Cc1ccc(C)c(S(=O)(=O)NNC(=O)c2sc(NS(=O)(=O)c3ccccc3)nc2C)c1 | 0.6 | -9.1 | -1.3 | 47.0* | 30.9 | 6.4*
NC(CCc1ccccc1)c1csc(NC(=O)Nc2cccc(Cl)c2)n1 (stereo unspecified) | -2.2 | 0.4 | 15.6 | 47.5* | 39.8* | 9.8*
O=C(COc1ccc(Cl)cc1Cl)Nc1ccc(C(=O)Nc2ccccc2C(=O)O)cc1 | 0.1 | -7.2 | 14.0 | 50.3* | 86.5* | 74.5*
O=C(Nc1cccc(C(=O)Nc2ccccc2C(=O)O)c1)c1cccc(Cl)c1 | -0.9 | -3.1 | -0.6 | 60.4* | 54.6* | 17.7*
O=C(O)c1cccc(Nc2ccc([N+](=O)[O-])cn2)c1 | 1.6 | -4.8 | -0.9 | 0.1 | . | .
CC1(C(=O)NS(=O)(=O)c2ccccc2Cl)CCN1C(=O)C1(c2ccccc2)CC1 (stereo unspecified) | -0.3 | 4.0 | -3.8 | 12.1 | . | .
Cc1ccc(-c2nn(-c3ccccc3)cc2/C=C/C(=O)Nc2nccs2)cc1 | -0.1 | -1.6 | 15.9 | 2.1 | . | .
COc1ccc(-c2cc(C(=O)O)c(C)o2)cc1OC | 0.0 | 2.1 | -3.7 | 2.2 | . | .
Clc1ccccc1CN1CCN(/N=C/C=C/c2ccco2)CC1 | 1.1 | -0.8 | 8.6 | 3.0 | . | .
COc1ccc(Br)cc1CNC(=O)Cc1c(C(=O)O)[nH]c2ccc(Cl)cc12 | 0.5 | -10.9 | 0.0 | 58.0* | 44.9* | 11.5*
COC(=O)c1sccc1NC(=O)CSc1ccccc1NS(=O)(=O)c1ccc(Br)cc1 | 0.7 | -3.6 | 4.0 | 45.5* | 50.4* | 14.9*
CC1=C(C(=O)N(C)C)CC(CC(=O)NCCCCc2ccccc2)C(=O)N1CCCN1CCCC1=O (stereo unspecified) | 0.1 | -7.7 | 2.9 | 0.7 | . | .
CCOC(=O)c1ccc(N2C(=O)Cc3ccccc3C2=O)cc1 | -0.5 | -3.7 | 3.9 | 22.0 | . | .
C=CCNC(=O)CSc1cc([N+](=O)[O-])cc(S(=O)(=O)Cc2ccccc2)c1 | -0.5 | 0.3 | 8.3 | 16.1 | . | .
CC(=O)Nc1ccc(S(=O)(=O)Nc2cccc(C(=O)Nc3ccccc3C(=O)O)c2)cc1 | -0.1 | -1.7 | -4.9 | 47.0* | 17.9 | 4.7*
CCOC(=O)CSc1nc2c(sc(=S)n2-c2ccccc2)c(=O)[nH]1 | 4.3 | -6.0 | 0.0 | 25.8 | . | .
O=C(OCc1c(-c2ccccc2)ncc2ccccc12)c1ccco1 | 0.7 | 0.6 | -1.6 | 3.3 | . | .
COc1ccc(OCC(=O)Nc2nnc(S(=O)(=O)N3CCCCCC3)s2)cc1 | 0.1 | -0.4 | 10.8 | 40.5* | 27.5 | 7.5*
SMILES | MsrA inhibitor | MsrA act | NadD block | rCAG RNA binder | rCAG binder conf | DNA CAG counter
Cn1ccc2ccc(-c3ccc4c(c3)[C@]3(CCC[C@@H](OCc5ccccc5)[C@@H]3NC(=O)CCc3ccccc3)C(=O)N4Cc3ccccc3)cc21 | . | . | . | 12.3 | . | .
O=S(=O)(Nc1cccc(S(=O)(=O)N2CCCC2)c1)c1ccc(Cl)cc1 | 0.4 | -1.6 | -6.0 | 35.8* | 17.6 | 6.5*
CCCn1nc(C(=O)Nc2cc(S(=O)(=O)Nc3ccc(OC)cc3)ccc2O)c2ccccc2c1=O | 1.5 | -1.8 | 11.3 | 61.5* | 54.1* | 18.8*
CCn1nc(NS(=O)(=O)c2ccccc2[N+](=O)[O-])c2cc3cccc(C)c3nc21 | 1.9 | 1.9 | 12.0 | 73.8* | 54.0* | 20.8*
O=c1[nH]c(CN2CCN(c3ccccc3O)CC2)nc2ccccc12 | -1.1 | 1.2 | 3.0 | 2.8 | . | .
COc1cc(OC)cc(-c2nnc(SCc3ccc(C(=O)O)cc3)o2)c1 | -1.3 | -5.3 | -7.7 | 13.5 | . | .
CC(C)C(=O)N[C@@H]1c2ccccc2CC[C@@H]1OCc1ccccc1 | -0.5 | -0.7 | -3.5 | -1.2 | . | .
O=C(NCc1cccc(Cl)c1)c1ccc(S(=O)(=O)Nc2cccc(C(F)(F)F)c2)cc1 | 0.0 | 6.1 | -5.9 | 42.3* | 44.9* | 9.1*
CC(NC(=O)c1ccco1)C(=O)N1CC=C(c2ccccc2)CC1 (stereo unspecified) | 2.0 | -3.6 | -8.7 | -1.4 | . | .
Cc1cc(C)nc(SCc2ccc(C(=O)N/N=C/c3cccc(O)c3O)cc2)n1 | 1.1 | -5.1 | 23.7 | 24.2 | . | .
CCC(C)c1ccc(OCC(=O)Nc2ccc3[nH]c(=O)[nH]c3c2)cc1 (stereo unspecified) | 0.1 | -3.6 | 8.7 | -2.0 | . | .
CNC(=O)c1[nH]cnc1C(=O)Nc1cccc(C)c1 | 0.1 | -3.6 | -6.0 | -2.3 | . | .
Cc1cc(C)c(C)c(S(=O)(=O)Nc2cccc(S(=O)(=O)Nc3ccccc3C(=O)O)c2)c1C | 0.9 | -6.5 | 1.8 | 77.9* | 73.2* | 38.5*
O=C(O)c1[nH]c2ccc(Cl)cc2c1CC(=O)N1CCN(c2ccccc2)CC1 | 0.8 | -1.2 | 9.1 | 41.1* | 41.5* | 12.3*
CC(=O)Nc1ccc(S(=O)(=O)Nc2nc3ccccc3nc2Nc2ccc3ccccc3c2)cc1 | 0.3 | -3.1 | -5.3 | 74.8* | 93.3* | 81.6*
CCN(c1ccc(OC)cc1)S(=O)(=O)c1nnc(NC(=O)COc2ccccc2)s1 | 1.7 | -3.0 | -9.4 | 66.1* | 54.0* | 19.0*
N#C/C(=C\c1ccc(C(=O)O)cc1)S(=O)(=O)c1cc(Br)ccc1Br | -1.5 | -4.2 | -0.3 | 54.8* | 11.6 | 1.2
